# In the supplement of paper PMC11417369:
# The full ranking holds about 25,000 sequences; the median of “ln(normalized median fluorescence intensity)” is about 9.7, and the highest 2% start at about 11. The list comes from a sample in which the highest values are over-represented; it also holds similar and randomly drawn sequences.
# Tested on: PfAP2-HC AP2 domain (GST-tagged)
# Assay: gcPBM binding intensity (ln(normalized median fluorescence intensity)); higher = stronger DNA binding
# In short: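 Each value is the highest Masliner-normalised natural-log median intensity across replicate spots of either orientation of a probe. The probes were primer-extended double-stranded 36-bp intergenic genomic sequences on an Agilent 4 × 180k array, alongside negative controls, exposed for 1 h to GST-tagged P. falciparum DNA-binding domains expressed in E. coli. Bound protein was picked up with Alexa488 anti-GST antibody and scanned at 488 nm.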
row,Sequence,gcPBM binding intensity (ln)
1,TACTAAGAATTAATATAACAAAATAAAAAAAAAAAA [XGTACX_negctrl_site346],9.44
2,CATAAATACAAATATACACACATATTTATATTTATA [CACACA_site7277],9.78
3,TGTTAATTATAAATTTGTACTTATTTTTACAAAATA [XGTACX_site6598],9.48
4,TGTGCCCAAAATTATGCACACACCTAAAATTAATTT [CACACA_site2914],9.85
5,AAAATACACAACATATATATATATATATATATATAT [XGTACX_negctrl_site21],9.62
6,AAAAAACAAAAACACACGCACACAAAAAAAAAAAAA [CACACA_site802],10.2
7,ATGTTATAATTTAGTGTGCACATATTAAGAGGAACA,10.1
8,AAGATTTGAAAAAATACACACAATAAAAAAATAAAA [CACACA_site3281],10.1
9,ACAAATAAATATTCGCGTACTTATATAATATTACGA [XGTACX_site6428],9.66
10,TAAAGGCAAACAAACACACACACATATATACATATA [CACACA_site2123],11.1
11,AAAAAAAAAAAACACACACACAAAATAAACAAACAA [CACACA_site2721],10.5
12,TATACAGACAGACACACACACATATATAAATATGTA [CACACA_site6912],10.6
13,AAAAAAAAGAAAAACACACACATATTTATTTATAAC [CACACA_site6600],10.2
14,TACACAAGCAGACACACACACATATATATATATATA [CACACA_site1270],10.2
15,AATACTAAAACCCATACACACACATATATATAGTAC [CACACA_site9041],11
16,TAATATATAACGTGCACACACACATTTACGTATGAA [CACACA_site1832],10
17,TGGAAAAATAGGCACACACACATATATACATATATA [CACACA_site1297],10.5
18,ATGATATATAGACACACACACATATTTATATACATT [CACACA_site6404],10.9
19,TGGGAATAAAAACACACACACACACCGATATATATA [CACACA_site5875],11.3
20,CGGTATTTTTTAATTTGTACGCATATACAATAATTA [XGTACX_site8603],9.54
21,TAATAAATAGGACACACACACATATTTATATATCAT [CACACA_site6771],11
22,TGTATATTTGATTCATGTACATATTTTATTTTAACT [XGTACX_site5169],9.72
23,ATAATACCCAAGCACACACACACACCGATATATATA [CACACA_site8344],11.3
24,TATAAAAAAATAATAAAATAATAAAATATATAAATA [TGCATGCA_negctrl_site394],9.6
25,TGGTAATACCCATACACACACACATACACATATATA [CACACA_site8877],10.3

row,Sequence,gcPBM binding intensity (ln)
1,AAAACACGCGGACACACACACACACCCACCCATATA [CACACA_site8688],11.6
2,TGTACGTTTTTTAACACACACACAAAAAAAAAAAAA [CACACA_site6006],9.84
3,TTATAAAATGGGCAAACACACACAAAAAAAAGATAT [CACACA_site8476],10.9
4,TTATTTTTTAGTAGTACACACTTTTTGTACCTTTTA [CACACA_site4503],9.87
5,AACATATTAATGTACACACACCCACGCACAAACAAA [CACACA_site7320],10.4
6,TATATATACATATACACACACACACCGATATATATA [CACACA_site8706],10.5
7,TATAATAATACTTATTGTACGATTAGCTTAATTCGT [XGTACX_site15],9.51
8,CATATAAATAGACACACACACACATATAAATAAATA [CACACA_site7156],11.1
9,AACAATCAAATAGACACACACACACCCAAACATAAA [CACACA_site2757],10.6
10,AAAAAAAAGAAAAACACACACATATATATATAGAAT [CACACA_site1006],11.3
11,AAAGAAAGAAAGAATACACACACACCGATATATATA [CACACA_site9246],10.3
12,ATATCATTAAAAGGATGTACATATGTGTATACAATA [XGTACX_site871],9.84
13,GATATATTTTATATATGTACATACAAGGGTAAATAT [XGTACX_site1202],9.68
14,TACTTACCAAAATACACACACACACCCAATATATAA [CACACA_site1871],10.5
15,AGTAACAAAAGAAAAAAATATGCAAACATATATATA [XGTACX_negctrl_site468],9.65
16,TTTTAATATTTTAAGAGTACAGAAATATATAATATG [XGTACX_site4955],9.33
17,AATATAATATATATTAGTACATATATATATATATAT [XGTACX_site870],9.58
18,TTCTAATATATGCATACACACAAATGTGAATATACA [CACACA_site2142],9.83
19,GTACCTATTTCATACACACACACACCCAAACAAACA [CACACA_site976],10.5
20,TAACCATACATACATACACACACACCCACATATATA [CACACA_site8951],10.3
21,TATAACATAAAACACACACACATACATACACAAAAA [CACACA_site1804],11
22,AATAAAAAGGAACACACACACACACCGATATATATA [CACACA_site5895],11.2
23,TATATATATATATATATATATATTAATATATATTAC [XGTACX_negctrl_site103],9.62
24,TATTCTAATATATGCATACACACAAATGTGAATATA [CACACA_site2143],9.66
25,AGTATACATATATATACACACACACCGATATATATA [CACACA_site8357],10.4

row,Sequence,gcPBM binding intensity (ln)
1,CAAGAAACAGTGATACGTACACATATATATATATAT [XGTACX_site3229],9.91
2,CACCCATACACATACAAACACACATTCTATATATAT [CACACA_site1600],10.1
3,CATAAATTAAAACACACACACACAAAAAAAAAAAAA [CACACA_site2262],11.6
4,AGAGTATATAAAGTAACACACAATAAAATAAAATAA [CACACA_site2328],10.3
5,ATTTTTTTTTTTTTTTTTTTTTTTTGGAGAAAGAGA [CACACA_negctrl_site1119],8.98
6,TATTTATAGATATATACACACATATTTATATTTATA [CACACA_site6441],9.78
7,TATCAAAATTAGTATACACACAAAATTAATCAAATA [CACACA_site7117],9.86
8,AAAAAAAAAAAACACACACACACAAATATATAAAAA [CACACA_site1171],10.6
9,AAGAATTATTTTTTATGTACTTATATGTCAATTTTC [XGTACX_site6676],9.68
10,TAAGACTATTAAAAAATTGAGTACATGAACTGTTCA [GTGCAC_negctrl_site670],9.41
11,ATTTAATACAAATACACACACAAATAAATACAGATA [CACACA_site5956],10.2
12,TATAAATATGTATATGCATGTGGAATATATAATTAA [TGCATGCA_site226],9.69
13,AATCGTGTTCTGAATACACACTAATACAAATTTGTA [CACACA_site6058],9.75
14,TATATATATATATAAACACACATAAATATAAATATA [CACACA_site1121],9.88
15,CACCCATAAATATACACACGCACAACACAAAATAAA [CACACA_site2903],10.7
16,CACACCACCAACAAAAGTACATACATATATATATAT [XGTACX_site5781],9.82
17,ACATATATATTTATATGTACATATATTTATATATAT [XGTACX_site7469],9.64
18,AATATTTATAAAGACACACAAACAAAAAGGATAAAA [CACACA_site2985],10.3
19,TTTTTAAAAATATACACACACAGATATTATAGATAT [CACACA_site6511],10.1
20,TAAACATACAGATACACACACACACCCACAGAGACA [CACACA_site4429],10.6
21,TACATACAGATATATACACACATATATAATATATAT [CACACA_site4376],10
22,ATATTGTAAGTAAAATGTAATAAATATAATAAAATA [CACACA_negctrl_site697],9.76
23,TTTTTTTTTTTTTTTTTTTGATTCTTATAAAAATTT [GTGCAC_negctrl_site240],8.56
24,TCATTTCACAGACACACACACACAAGATATTTCCTT [CACACA_site7774],11.1
25,ATGCATATATTTATGTGTACATATATTTGTAGGGGG [XGTACX_site6063],11.2

row,Sequence,gcPBM binding intensity (ln)
1,TTAAAGCACCCATGCACACACACAAAGGAAAAGAAA [CACACA_site233],10.2
2,ACACATAAATGTATATATATATAAATATATGTATGT [CACACA_negctrl_site1532],9.82
3,AAAAAGGATAAACACACACACACACCGATATATATA [CACACA_site8206],11
4,AATAAGCTCACGTGTCGTACATTTTTTAAAACAACC [XGTACX_site4707],9.78
5,CTTATATTTAGACACACACACAATAAAATGAAAAAA [CACACA_site1031],10.3
6,GTAGAGAAAAAAATGTGGACACAAAAAATAAAAAGG [XGTACX_site4058],9.79
7,ATTAAACATACATATACACACACACCCACCCACCCA [CACACA_site8057],11
8,AAAAACCATTCGCACACACACATAATCTATAATATA [CACACA_site6782],11.1
9,TTTTTTATATATGTGTGTGTGTGTGTGTCAAGTTTA [GTGCAC_negctrl_site460],11.1
10,TATATATATATATATACACACACACCCACCAAAGCG [CACACA_site7904],10.1
11,AGGTTATATATGAACAAAAATAAAATATTCATAGGC [TGCATGCA_negctrl_site46],9.77
12,AAAAATTTCATATTCACACACAAAAAAAAAAAATAT [CACACA_site1592],9.96
13,GGTGATAATAAGCATACACACACACCCAAAAAAAAA [CACACA_site8137],10.2
14,TTATCACATTATTGCACACACATAAAGAAAAAAATA [CACACA_site2841],9.94
15,ATACAATAATATAAATGTACAAATTATATCTTAATT [XGTACX_site6004],9.62
16,TATATATATATATATACACACATATATATATTTATA [CACACA_site627],10.2
17,GAAATAGAGAGACACACACACATATATTTATGTATT [CACACA_site7794],10.4
18,TATATACATATATACACACACATATATATATATATA [CACACA_site2805],10.1
19,CTAAAATACAGACACACACACACATATATATATATA [CACACA_site4150],11
20,TATAAGCAAAAACACACACACATATATATATATATA [CACACA_site3804],10.2
21,CATACATACAGACACACACACATATATATATATATA [CACACA_site2920],10.7
22,ATAATTTGGAAACACACACACACACCCACATATATA [CACACA_site2286],10.5
23,ATAAATAAAGGACACACACACACACTAGAAAAAAAA [CACACA_site5450],11.1
24,CACACCCACAGACACACACACACATATATAATATAT [CACACA_site594],11.4
25,TAAAGAAAAAGAGAATGTACATGAGAAAAGTATACT [XGTACX_site7472],9.79
